Assay outcomes deposited in PubChem by several laboratories.
Compounds with a hit are over-represented: about 3.1% of the library has one in this group of screens.
TRPM1 prom inh – inhibitors of MITF-driven TRPM1 promoter in melanoma cells. SK-MEL-5 TRPM1 promoter luciferase, 24 h. inhibition, % at 12.5 µM. 330,000 compounds, 0.83% hits;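 active = mean inhibition across replicates of 60% or more, whatever share of single replicates reaches that level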
HIF-2a inh – blocks HIF-2a reporter activity. 786-0 RCC cells HIF-2a reporter, luciferase luminescence, overnight. inhibition, % at 18.8 µM. 360,000 compounds, 0.72% hits. AID 624352;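 active = inhibition of the luminescence signal of 40% or more relative to plate controls, in a single-dose primary screen at 18.75 µM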
CF NFkB block – cystic fibrosis NF-kB activation inhibition; KKLEB NF-kB-GFP reporter, PAF-induced, GFP fluorescence overnight; inhibition, % at 5 µM; 360,000 compounds, 0.86% hits;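 active = at least 50% inhibition at 5 µM, scaled per plate between neutral and stimulator controls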;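 also: PAF is a Pseudomonas aeruginosa culture filtrate used as stimulus; plate controls were PAF-stimulated DMSO wells for no effect and unstimulated DMSO wells for full effect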
KKLEB cytotox – counter-screen for CF NF-kB inhibitors: cytotoxicity | KKLEB CF airway cells viability, ATPlite luminescence, overnight; hits give low values; cells stimulated with P. aeruginosa culture filtrate | activity change (cytotoxicity), % at 5 µM | 360,000 compounds, 0.36% hits;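 active = corrected activity change at or below -50% at 5 µM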
Peg3 prom inh – reduces Peg3 promoter-driven luciferase expression in HeLa. 360,000 compounds, 1.7% hits. HeLa PEG-Prom luciferase reporter, luminescence, overnight. inhibition, % at 20 µM;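 active = inhibition of at least 50% at 20 µM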
ABHD5 PLIN5 PPI – inhibitors of human ABHD5-perilipin-5 interaction; Q00G26+Q8WTS1; Split G. princeps luciferase complementation, luminescence, 4 h; inhibition, % at 4 µM; 360,000 compounds, 0.78% hits;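 active = inhibition above the mean inhibition across every tested compound plus 3 SD, cut at about 22% in these data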;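 also: 0% = DMSO only wells and the 100% control is not disclosed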
Target sequence (Q00G26 whole entry, looked up): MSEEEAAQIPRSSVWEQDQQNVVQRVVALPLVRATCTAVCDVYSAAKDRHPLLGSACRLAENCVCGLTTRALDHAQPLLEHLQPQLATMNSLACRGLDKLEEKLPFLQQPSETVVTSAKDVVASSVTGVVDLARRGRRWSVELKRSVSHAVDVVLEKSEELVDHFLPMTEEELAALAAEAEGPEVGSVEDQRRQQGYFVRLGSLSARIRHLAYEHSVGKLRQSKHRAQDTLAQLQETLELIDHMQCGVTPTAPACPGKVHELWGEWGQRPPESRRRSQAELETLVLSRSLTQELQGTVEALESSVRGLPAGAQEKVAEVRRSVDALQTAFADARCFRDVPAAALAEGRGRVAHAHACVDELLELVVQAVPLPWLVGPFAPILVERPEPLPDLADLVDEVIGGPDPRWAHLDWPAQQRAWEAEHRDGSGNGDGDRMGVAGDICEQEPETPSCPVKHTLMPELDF
Target sequence (Q8WTS1 whole entry, looked up): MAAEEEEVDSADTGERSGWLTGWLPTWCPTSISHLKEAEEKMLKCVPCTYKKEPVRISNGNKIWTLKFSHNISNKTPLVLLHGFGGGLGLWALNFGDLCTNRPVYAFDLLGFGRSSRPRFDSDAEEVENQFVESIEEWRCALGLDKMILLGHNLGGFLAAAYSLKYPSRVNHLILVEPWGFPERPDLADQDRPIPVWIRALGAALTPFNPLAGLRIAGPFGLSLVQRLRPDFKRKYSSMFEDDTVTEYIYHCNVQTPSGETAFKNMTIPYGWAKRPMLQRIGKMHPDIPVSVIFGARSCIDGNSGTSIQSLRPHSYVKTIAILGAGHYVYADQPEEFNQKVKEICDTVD
The depositor's hits bear a star.

Nc1nc(=O)n(C2OC(CO)C(O)C2O)cc1F (centres undefined) was read as HIF-2a inh 10, CF NFkB block 1, KKLEB cytotox -13, Peg3 prom inh 35 and ABHD5 PLIN5 PPI 4.
Screening Cc1ccc(-n2c3nc(=O)[nH]c(=O)c-3cc3cc([N+](=O)[O-])ccc32)cc1C returned TRPM1 prom inh 43, HIF-2a inh 29, CF NFkB block -3, KKLEB cytotox -15, Peg3 prom inh 74* and ABHD5 PLIN5 PPI 2.
Screening COc1cc(SC#N)ccc1N=Cc1c(C)[nH]n(-c2ccc(Cl)cc2)c1=O returned TRPM1 prom inh 45, HIF-2a inh 12, CF NFkB block -13, KKLEB cytotox 9, Peg3 prom inh 56* and ABHD5 PLIN5 PPI -24.
O=C(Oc1ccc(NC2=C(Cl)C(=O)c3ccccc3C2=O)cc1)c1ccc([N+](=O)[O-])cc1 was read as TRPM1 prom inh 82*, HIF-2a inh 13, CF NFkB block 20, KKLEB cytotox -15, Peg3 prom inh 99* and ABHD5 PLIN5 PPI 4.
CCCCn1nnnc1C(c1cccs1)N1CCN(C/C=C/c2ccccc2)CC1 (centres undefined) was read as HIF-2a inh -14, CF NFkB block -3, KKLEB cytotox -5, Peg3 prom inh 3 and ABHD5 PLIN5 PPI -1.
Nc1sc(-c2ccccc2)cc1-c1n[nH]c(=S)n1C1CCCCC1 was read as TRPM1 prom inh 10, HIF-2a inh 20, CF NFkB block 2, KKLEB cytotox 7, Peg3 prom inh 45 and ABHD5 PLIN5 PPI -4.
For CCN(CCNCC(O)COc1ccccc1C(C)C)c1cccc(C)c1 (centres undefined) the results were TRPM1 prom inh -7, HIF-2a inh 7, CF NFkB block 20, KKLEB cytotox -5, Peg3 prom inh 93* and ABHD5 PLIN5 PPI 3.
CN1CCN(c2ccc(NC(=O)COc3cccc4ccccc34)cc2)CC1 was read as TRPM1 prom inh 2, HIF-2a inh -45, CF NFkB block 10, KKLEB cytotox -14, Peg3 prom inh -42 and ABHD5 PLIN5 PPI 11.
`COC(=O)c1cc(F)c(-n2cncn2)c(F)c1` gave TRPM1 prom inh 6, HIF-2a inh 9, CF NFkB block -4, KKLEB cytotox -5, Peg3 prom inh 20 and ABHD5 PLIN5 PPI 10.
Screening CN(Cc1ccc(Cl)c(Cl)c1)C(=O)C1CC(=O)N(c2ccc3c(c2)OCCO3)C1 (centres undefined) returned HIF-2a inh 13, CF NFkB block -6, KKLEB cytotox 1, Peg3 prom inh 5 and ABHD5 PLIN5 PPI 0.
`O=C(NC1CCCCC1)c1ccc(-c2ccccc2F)o1` gave TRPM1 prom inh -71, HIF-2a inh -156, CF NFkB block 5, KKLEB cytotox -16, Peg3 prom inh -244 and ABHD5 PLIN5 PPI 23*.
Screening c1ccc(CCc2nn3c(-c4ccncc4)nnc3s2)cc1 returned TRPM1 prom inh -19, HIF-2a inh -8, CF NFkB block 72*, KKLEB cytotox -14, Peg3 prom inh -35 and ABHD5 PLIN5 PPI 1.
For O=C(CC1Sc2ccccc2NC1=O)Nc1ccccc1[N+](=O)[O-] (centres undefined) the results were TRPM1 prom inh 6, HIF-2a inh -16, CF NFkB block 2, KKLEB cytotox 6, Peg3 prom inh -18 and ABHD5 PLIN5 PPI 1.
Screening CCOC(=O)c1c(-c2ccc(-c3ccccc3)cc2)csc1NC(=O)C1C2CCC(O2)C1C(=O)O (centres undefined) returned TRPM1 prom inh 8, HIF-2a inh 10, CF NFkB block 2, KKLEB cytotox 10, Peg3 prom inh -1 and ABHD5 PLIN5 PPI 34*.
COCCn1ccc2c(OCC(=O)Nc3cc(OC)ccc3OC)cccc2c1=O was read as TRPM1 prom inh 9, HIF-2a inh 9, CF NFkB block 20, KKLEB cytotox 3, Peg3 prom inh 52* and ABHD5 PLIN5 PPI -2.
Screening Oc1ccc(C[C@@H]2CNCCN2CCc2cc(C(F)(F)F)cc(C(F)(F)F)c2)cc1 returned TRPM1 prom inh 1, HIF-2a inh 2, CF NFkB block -1, KKLEB cytotox -8, Peg3 prom inh 103* and ABHD5 PLIN5 PPI 7.
COc1ccc(/C(N)=N/OC(=O)c2ccc3ccccc3c2)cc1OC was read as HIF-2a inh -127, CF NFkB block -12, KKLEB cytotox 5, Peg3 prom inh -35 and ABHD5 PLIN5 PPI 9.
